Test results reported in ChEMBL document CHEMBL1961873, “Compounds: GSK PKIS; Assays: Nanosyn kinase panel” (2012).

What was measured:
[1] = biological target: T1, Serine/threonine-protein kinase D2 (Homo sapiens) (UniProt Q9BZL6); details: at 1 µM;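 further: mean value of PRKD2 inhibition, from the GSK PKIS screening panel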
T1 sequence (whole entry): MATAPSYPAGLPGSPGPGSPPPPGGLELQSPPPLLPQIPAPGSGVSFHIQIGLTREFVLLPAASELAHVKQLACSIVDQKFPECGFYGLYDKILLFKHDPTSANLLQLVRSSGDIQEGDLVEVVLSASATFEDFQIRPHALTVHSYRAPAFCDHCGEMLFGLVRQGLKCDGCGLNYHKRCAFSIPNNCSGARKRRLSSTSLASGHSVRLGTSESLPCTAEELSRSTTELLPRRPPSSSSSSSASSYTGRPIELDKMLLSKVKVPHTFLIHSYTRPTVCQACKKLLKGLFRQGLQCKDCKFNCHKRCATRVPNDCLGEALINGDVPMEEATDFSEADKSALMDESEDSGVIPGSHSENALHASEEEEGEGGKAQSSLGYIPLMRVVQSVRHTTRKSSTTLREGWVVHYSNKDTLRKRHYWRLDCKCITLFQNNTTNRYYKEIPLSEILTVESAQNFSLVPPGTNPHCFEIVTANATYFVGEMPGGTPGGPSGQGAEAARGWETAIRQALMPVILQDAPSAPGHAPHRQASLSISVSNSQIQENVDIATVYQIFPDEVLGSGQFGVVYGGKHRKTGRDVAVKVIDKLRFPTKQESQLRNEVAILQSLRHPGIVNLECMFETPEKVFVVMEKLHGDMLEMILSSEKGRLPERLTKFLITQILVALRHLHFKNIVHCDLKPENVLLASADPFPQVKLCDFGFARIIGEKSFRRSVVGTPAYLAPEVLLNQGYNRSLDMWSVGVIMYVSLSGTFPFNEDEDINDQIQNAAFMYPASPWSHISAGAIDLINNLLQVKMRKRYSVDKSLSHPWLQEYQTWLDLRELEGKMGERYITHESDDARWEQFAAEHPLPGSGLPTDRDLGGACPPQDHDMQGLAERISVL

[2] = biological target: T2, Serine/threonine-protein kinase D3 (Homo sapiens) (UniProt O94806); details: at 0.1 µM
T2 sequence (whole entry): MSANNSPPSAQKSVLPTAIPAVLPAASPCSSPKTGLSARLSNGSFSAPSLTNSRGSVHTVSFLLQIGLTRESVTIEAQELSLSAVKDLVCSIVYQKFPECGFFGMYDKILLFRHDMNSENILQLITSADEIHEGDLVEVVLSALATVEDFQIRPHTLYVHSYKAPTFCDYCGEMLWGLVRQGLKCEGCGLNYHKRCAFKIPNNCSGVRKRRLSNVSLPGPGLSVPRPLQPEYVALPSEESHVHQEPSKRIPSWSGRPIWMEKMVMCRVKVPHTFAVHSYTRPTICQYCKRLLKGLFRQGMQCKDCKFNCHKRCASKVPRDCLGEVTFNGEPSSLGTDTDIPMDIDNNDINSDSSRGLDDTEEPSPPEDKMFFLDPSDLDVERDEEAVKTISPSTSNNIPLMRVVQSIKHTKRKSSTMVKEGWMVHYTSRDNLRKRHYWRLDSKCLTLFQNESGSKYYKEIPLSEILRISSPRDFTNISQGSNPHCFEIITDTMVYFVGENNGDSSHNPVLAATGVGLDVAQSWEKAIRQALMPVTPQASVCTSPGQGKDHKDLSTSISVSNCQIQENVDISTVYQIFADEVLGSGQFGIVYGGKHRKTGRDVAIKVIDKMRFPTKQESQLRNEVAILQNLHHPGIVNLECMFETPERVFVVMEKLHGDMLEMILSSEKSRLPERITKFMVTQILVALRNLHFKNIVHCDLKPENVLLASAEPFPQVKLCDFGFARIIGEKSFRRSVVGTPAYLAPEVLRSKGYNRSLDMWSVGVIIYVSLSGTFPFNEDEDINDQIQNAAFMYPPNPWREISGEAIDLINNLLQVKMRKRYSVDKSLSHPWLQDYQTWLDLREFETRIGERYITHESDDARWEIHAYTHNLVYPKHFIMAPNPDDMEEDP

[3] = biological target: T2, Serine/threonine-protein kinase D3 (Homo sapiens); details: at 1 µM
[4] = biological target: T3, cGMP-dependent protein kinase 1 (Homo sapiens) (UniProt Q13976); details: at 0.1 µM
T3 sequence (whole entry): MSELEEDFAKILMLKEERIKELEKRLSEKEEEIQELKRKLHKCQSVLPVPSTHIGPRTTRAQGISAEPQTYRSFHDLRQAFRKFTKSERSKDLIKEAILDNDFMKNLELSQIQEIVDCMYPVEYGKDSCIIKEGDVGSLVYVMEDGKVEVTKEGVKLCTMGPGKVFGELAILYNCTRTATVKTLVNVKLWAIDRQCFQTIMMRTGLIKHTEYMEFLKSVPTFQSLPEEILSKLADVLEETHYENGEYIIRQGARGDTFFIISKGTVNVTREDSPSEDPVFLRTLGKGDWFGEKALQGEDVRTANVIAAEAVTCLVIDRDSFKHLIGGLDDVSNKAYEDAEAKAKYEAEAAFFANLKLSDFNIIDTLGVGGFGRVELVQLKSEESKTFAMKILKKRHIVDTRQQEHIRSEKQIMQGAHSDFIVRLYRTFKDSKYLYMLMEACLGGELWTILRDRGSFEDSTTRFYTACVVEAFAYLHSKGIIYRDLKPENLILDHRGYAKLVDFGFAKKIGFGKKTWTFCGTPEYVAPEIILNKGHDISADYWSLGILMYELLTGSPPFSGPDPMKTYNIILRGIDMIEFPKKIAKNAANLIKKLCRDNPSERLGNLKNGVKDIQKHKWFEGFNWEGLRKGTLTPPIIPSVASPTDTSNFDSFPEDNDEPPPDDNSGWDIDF

[5] = biological target: T3, cGMP-dependent protein kinase 1 (Homo sapiens); details: at 1 µM
[6] = biological target: T4, cGMP-dependent protein kinase 2 (Homo sapiens) (UniProt Q13237); details: at 0.1 µM
T4 sequence (whole entry): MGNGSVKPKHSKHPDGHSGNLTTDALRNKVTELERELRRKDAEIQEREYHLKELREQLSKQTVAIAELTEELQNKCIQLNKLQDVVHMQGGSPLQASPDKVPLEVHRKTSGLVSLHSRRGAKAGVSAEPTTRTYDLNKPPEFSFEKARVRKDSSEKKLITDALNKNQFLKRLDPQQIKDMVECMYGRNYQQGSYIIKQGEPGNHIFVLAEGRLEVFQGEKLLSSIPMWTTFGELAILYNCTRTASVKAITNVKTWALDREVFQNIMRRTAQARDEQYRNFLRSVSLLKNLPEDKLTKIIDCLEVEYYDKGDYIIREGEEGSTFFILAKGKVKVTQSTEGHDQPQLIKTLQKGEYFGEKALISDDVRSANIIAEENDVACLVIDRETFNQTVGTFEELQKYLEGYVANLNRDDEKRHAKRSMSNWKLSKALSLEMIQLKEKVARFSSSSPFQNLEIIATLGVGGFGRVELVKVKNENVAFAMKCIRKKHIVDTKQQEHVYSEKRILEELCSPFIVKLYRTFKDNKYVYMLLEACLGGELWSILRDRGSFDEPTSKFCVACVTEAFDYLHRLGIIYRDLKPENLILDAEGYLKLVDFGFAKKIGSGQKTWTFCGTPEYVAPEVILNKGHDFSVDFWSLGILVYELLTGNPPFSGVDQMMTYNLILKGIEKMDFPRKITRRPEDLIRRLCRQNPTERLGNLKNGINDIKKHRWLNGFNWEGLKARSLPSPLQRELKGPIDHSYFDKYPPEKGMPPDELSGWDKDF

[7] = biological target: T4, cGMP-dependent protein kinase 2 (Homo sapiens); details: at 1 µM
[8] = biological target: T5, cAMP-dependent protein kinase catalytic subunit PRKX (Homo sapiens) (UniProt P51817); details: at 0.1 µM
T5 sequence (whole entry): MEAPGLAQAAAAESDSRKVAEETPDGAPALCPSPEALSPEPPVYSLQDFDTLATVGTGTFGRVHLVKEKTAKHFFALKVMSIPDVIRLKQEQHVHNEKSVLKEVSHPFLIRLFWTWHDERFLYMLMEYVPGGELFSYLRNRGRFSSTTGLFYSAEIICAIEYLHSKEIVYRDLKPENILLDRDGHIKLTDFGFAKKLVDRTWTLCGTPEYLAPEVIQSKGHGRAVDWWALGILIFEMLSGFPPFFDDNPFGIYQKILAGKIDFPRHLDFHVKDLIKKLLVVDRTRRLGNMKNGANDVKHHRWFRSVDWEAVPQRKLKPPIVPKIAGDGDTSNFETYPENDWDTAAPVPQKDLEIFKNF

[9] = biological target: T5, cAMP-dependent protein kinase catalytic subunit PRKX (Homo sapiens); details: at 1 µM
[10] = biological target: Rho-associated protein kinase 1 (Homo sapiens) (UniProt Q13464); details: at 0.1 µM;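 further: values are mean percent inhibition of ROCK1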
Rho-associated protein kinase 1 (Homo sapiens), sequence (Q13464 2-1354 limits assumed): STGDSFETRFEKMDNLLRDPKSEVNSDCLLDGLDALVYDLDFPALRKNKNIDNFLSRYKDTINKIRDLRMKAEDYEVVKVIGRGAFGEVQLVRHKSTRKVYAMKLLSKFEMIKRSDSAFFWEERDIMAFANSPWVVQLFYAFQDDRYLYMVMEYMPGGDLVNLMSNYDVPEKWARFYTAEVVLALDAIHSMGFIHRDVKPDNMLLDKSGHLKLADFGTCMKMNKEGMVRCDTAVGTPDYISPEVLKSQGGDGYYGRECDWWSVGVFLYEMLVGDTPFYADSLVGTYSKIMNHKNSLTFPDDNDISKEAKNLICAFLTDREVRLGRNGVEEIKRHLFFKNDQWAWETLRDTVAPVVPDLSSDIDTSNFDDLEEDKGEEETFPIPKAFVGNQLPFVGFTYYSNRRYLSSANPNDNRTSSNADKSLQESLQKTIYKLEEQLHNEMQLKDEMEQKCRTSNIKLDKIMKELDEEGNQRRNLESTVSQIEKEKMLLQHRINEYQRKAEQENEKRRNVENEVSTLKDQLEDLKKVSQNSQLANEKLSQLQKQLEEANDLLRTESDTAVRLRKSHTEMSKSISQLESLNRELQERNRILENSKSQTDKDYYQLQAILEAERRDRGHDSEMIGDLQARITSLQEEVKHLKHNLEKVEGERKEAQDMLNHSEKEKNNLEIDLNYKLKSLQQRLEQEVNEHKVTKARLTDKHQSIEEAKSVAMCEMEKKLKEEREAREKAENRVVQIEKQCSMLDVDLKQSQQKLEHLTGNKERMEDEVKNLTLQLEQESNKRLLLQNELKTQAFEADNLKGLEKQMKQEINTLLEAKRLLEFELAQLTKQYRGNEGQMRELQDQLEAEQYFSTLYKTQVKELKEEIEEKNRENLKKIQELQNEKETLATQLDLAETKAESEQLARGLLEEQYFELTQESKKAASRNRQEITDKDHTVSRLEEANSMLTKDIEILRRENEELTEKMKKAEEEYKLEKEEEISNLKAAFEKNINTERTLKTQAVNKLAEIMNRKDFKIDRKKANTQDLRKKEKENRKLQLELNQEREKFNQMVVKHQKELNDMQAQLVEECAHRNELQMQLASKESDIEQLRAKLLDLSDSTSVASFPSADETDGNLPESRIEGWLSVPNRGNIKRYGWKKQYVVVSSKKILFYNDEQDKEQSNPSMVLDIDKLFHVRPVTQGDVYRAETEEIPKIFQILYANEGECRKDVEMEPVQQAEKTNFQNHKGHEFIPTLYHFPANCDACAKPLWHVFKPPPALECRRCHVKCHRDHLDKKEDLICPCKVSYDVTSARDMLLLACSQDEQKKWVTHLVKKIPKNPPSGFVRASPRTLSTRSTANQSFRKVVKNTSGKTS

Row | SMILES | inhibition [1] [%] | inhibition [2] [%] | inhibition [3] [%] | inhibition [4] [%] | inhibition [5] [%] | inhibition [6] [%] | inhibition [7] [%] | inhibition [8] [%] | inhibition [9] [%] | inhibition [10] [%]
1 | COc1cccc(-n2ncc3c(N/N=C/c4ccc(F)cc4)ncnc32)c1 | 3.35 | 4.25 | 4.06 | 1.9 | 4.15 | 2.19 | 2.67 | 2.4 | 4.79 | 1
2 | Cc1ccc(O)cc1Nc1ccnc2cc(-c3ccccn3)ccc12 | 34.9 | 5.74 | 18.9 | 3.58 | 1.99 | 1.7 | 3.8 | 1.87 | -2.49 | 0.91
3 | CCN(CC)S(=O)(=O)c1ccc(OC)c(Nc2ncc(-c3ccccc3)o2)c1 | 1.51 | -0.55 | 0.06 | 0.75 | 0.61 | 0.25 | 0.95 | 0.38 | 0.62 | 0.86
4 | COc1ccc(-c2cc(-c3c[nH]nc3-c3ccccn3)ccn2)cc1 | 44.8 | 7.96 | 27.2 | 1.9 | 5.45 | 3.27 | 4.61 | 2.8 | 6.17 | 1.04
5 | CN1CCC(n2cnc(-c3ccc(F)cc3)c2-c2ccnc(Nc3ccccc3)n2)CC1 | 46.5 | 6.42 | 43.5 | 1.69 | 3.29 | 0.99 | 5.8 | 1.37 | 1.71 | -0.46
6 | c1cc(-c2cnn3nc(N4CCOCC4)ccc23)nc(NC2CC2)n1 | 52.4 | 5.91 | 49.9 | 2.98 | 6.68 | 2.25 | 11.9 | 1.09 | -0.73 | 1.67
7 | CC(C)COC(=O)c1ccc2c(c1)/C(=C/Nc1ccc(S(N)(=O)=O)cc1)C(=O)N2 | 62.1 | 1.74 | 46.3 | 4.93 | 14.3 | 11 | 54.4 | 6.36 | 13.5 | 4.52
8 | NS(=O)(=O)c1ccc(N/N=C2\C(=O)Nc3ccc4ncccc4c32)cc1 | 55.7 | 8.6 | 51.4 | 4.46 | 22.6 | 9.97 | 46.1 | -0.15 | 2.43 | 7.13
9 | COc1ccc(-c2oc3ncnc(N)c3c2-c2ccc(NC(=O)Nc3cc(C(F)(F)F)ccc3F)cc2)cc1 | 3.15 | 3.02 | 2.96 | 4.53 | 3.73 | 3.35 | 5.54 | 4.23 | 3.47 | 2.21
10 | COc1cc2c(cc1Nc1nc(Nc3ccsc3C(N)=O)c3cc[nH]c3n1)N(C(=O)CN(C)C)CCC2(C)C | 75.7 | 19.8 | 75.7 | 3.61 | 8.75 | 4.41 | 9.54 | 2.19 | 6.05 | 25
11 | CNC(=O)c1cccc(C#Cc2cncnc2Nc2ccc(OCc3cccc(F)c3)c(Cl)c2)c1 | 2.02 | 0.11 | 0.04 | -0.44 | 3.3 | 0.38 | 0.97 | -0.25 | 0.9 | -1.85
12 | CCCN(CCS(C)(=O)=O)Cc1ccc(-c2ccc3ncnc(Nc4ccc(OCc5cccc(F)c5)c(Cl)c4)c3c2)o1 | 1.95 | 1.29 | 2.73 | 1.66 | 1.47 | 0.95 | 1.07 | 1.89 | 1.27 | 0.42
13 | CCn1c(-c2nonc2N)nc2ccccc21 | 4.37 | 2.15 | 3.93 | 6.5 | 30.9 | 26.9 | 70.6 | 3.21 | 5.67 | 6.65
14 | CC(C)(CO)CNC(=O)c1ccc2c(c1)/C(=N/Nc1ccc(S(N)(=O)=O)cc1)C(=O)N2 | 11.8 | 0.07 | 9.82 | 0.66 | 11.8 | 2.6 | 22 | 0.91 | 3.07 | 0.33
15 | Cc1cccc2c1NC(=O)/C2=N\Nc1ccc(S(N)(=O)=O)cc1 | 3.1 | 3.5 | 3.85 | 0.72 | 2.94 | 3.15 | 3.38 | 1.15 | 2.2 | 1.31
16 | COc1ccc2c(-c3ccnc(Nc4cccc(OC(F)(F)F)c4)n3)cnn2n1 | 5.35 | 3.53 | 5.76 | 2.98 | 14.2 | 1.96 | 7.99 | 2.02 | 3.71 | 1.01
17 | NC(=O)c1sc(-n2cnc3ccc(C(F)(F)F)cc32)cc1OCc1ccccc1Br | 4.08 | 4.03 | 3.94 | 3.55 | 8.39 | 2.01 | 5.42 | 3.81 | 8.33 | 0.45
